Source: PubChem BioAssay
A selection: hits, their analogues and other compounds. The true share with any hit is near 10%.
Six1-Eya2 inh: qHTS Assay for Inhibitors of the Six1/Eya2 Interaction; AID 651725, 2012; Homeobox protein SIX1 (Homo sapiens) + Protein phosphatase EYA2 (Homo sapiens), …; 0.56% of 360,000 active; activity change, % (test concentration not listed); AlphaScreen GST-Six1/His-Eya2 binding, biochemical; stronger effect = lower value; in the data active = activity change below about -65%; inconclusive = mostly about -30% to -63%; note: % is set by controls: 0 for no effect and ±100 for the full control effect
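Six1/Eya2 binding was read as AlphaScreen signal after compounds were pinned into GST-Six1 plus His-tagged Eya2 (5X stock 250/500 nM) in pH 8.0 Tris/NaCl/TCEP buffer, beads added, then incubated 1 h, 37 C, dark.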
G9a block: qHTS Assay for Inhibitors of Histone Lysine Methyltransferase G9a; Histone-lysine N-methyltransferase EHMT2 (Homo sapiens), Q96KQ7; G9a H3K9 monomethylation, AlphaScreen, 2 h; Potency, µM (doses to about 102 µM), without a hit: top-dose activity, negative = inhibition, usual class: inhibitors; 8.8% of 350,000 active; note: potency is the fitted concentration of half-maximal effect; % is set by controls: 0 for no effect and ±100 for the full control effect; nearly all actives have a fitted effect of over 75% in size
Target sequence (Q96KQ7 913-1193 limits assumed): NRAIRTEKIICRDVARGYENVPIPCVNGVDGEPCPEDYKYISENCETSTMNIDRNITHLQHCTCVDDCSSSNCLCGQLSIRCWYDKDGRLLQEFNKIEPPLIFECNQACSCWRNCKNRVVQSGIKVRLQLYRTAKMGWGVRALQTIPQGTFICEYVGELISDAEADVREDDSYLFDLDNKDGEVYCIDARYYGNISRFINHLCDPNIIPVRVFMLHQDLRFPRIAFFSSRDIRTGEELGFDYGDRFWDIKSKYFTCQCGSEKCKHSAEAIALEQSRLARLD
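AlphaScreen detection with an anti-monomethyl H3K9 antibody quantified product after a 2 h room-temperature reaction containing 500 nM biotinylated H3K9 peptide, 20 µM SAM and 20 nM enzyme, which had been preincubated 15 min with compound.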
HP1b chromo inh: HTS for Inhibitors of HP1-beta Chromodomain Interactions with Methylated Histone Tails; AlphaScreen HP1-beta / biotin-H3K9me3 peptide binding; Potency, µM (series often up to 114 µM), without a hit: at the top dose activity change, negative = inhibition, hits mostly inhibitors; 0.56% of 390,000 active; note: potency is the fitted concentration of half-maximal effect; nearly all actives have a fitted effect of over 70% in size
Target sequence (P83916 whole entry, looked up): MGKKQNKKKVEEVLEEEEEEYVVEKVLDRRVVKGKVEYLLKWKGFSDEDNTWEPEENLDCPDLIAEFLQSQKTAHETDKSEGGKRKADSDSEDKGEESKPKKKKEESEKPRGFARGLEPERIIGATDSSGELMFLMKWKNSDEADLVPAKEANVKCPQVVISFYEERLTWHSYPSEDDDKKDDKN
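Compound inhibition of the preformed complex between 50 nM HP1-beta and 50 nM biotinylated H3K9me3 peptide was read by AlphaScreen. Buffer was PBS pH 7.4 with 0.01% Tween-20. Incubations ran 30 min at room temperature, with 10 ug/mL donor/acceptor beads.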
CtBP-E1A blk: qHTS Assay for Inhibitors of the CtBP/E1A Interaction. 0.49% of 340,000 active. AlphaScreen GST-E1A/His-CtBP binding, 1536-well; stronger effect = lower value. activity change, % (test concentration not listed); in the data active = activity change below about -65%; inconclusive = mostly about -30% to -63%; note: % is set by controls: 0 for no effect and ±100 for the full control effect
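AlphaScreen with 125 nM GST-E1A and 125 nM His-CtBP (5X stocks) in Tris pH 8.0, 300 mM NaCl, BSA, Tween 20, TCEP. Compounds preincubated 2 h at 37 deg C, then glutathione donor/nickel acceptor beads added for 1 h at 37 deg C in dark.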
JMJD2A Tudor inh: qHTS Assay for Inhibitors of JMJD2A-Tudor Domain; AID 504339, 2011; Lysine-specific demethylase 4A (Homo sapiens), O75164; Potency, µM (doses to about 114 µM), for the others: at the top dose activity change, negative = inhibition, most hits filed as inhibitors; 4.4% of 390,000 active; AlphaScreen JMJD2A-Tudor / H3K4me3 peptide binding; note: potency is the fitted concentration of half-maximal effect; % is set by controls: 0 for no effect and ±100 for the full control effect; nearly all actives have a fitted effect of over 50% in size
BAZ2B block: qHTS Assay for Inhibitors of BAZ2B | Bromodomain adjacent to zinc finger domain protein 2B (Homo sapiens), Q9UIF8 | AlphaScreen BAZ2B-H3K14Ac peptide displacement | Potency, µM (series often up to 114 µM), inactives show top-dose activity change, negative = inhibition, actives largely listed as inhibitors | 4.4% of 360,000 active; note: potency is the fitted concentration of half-maximal effect; % is set by controls: 0 for no effect and ±100 for the full control effect; nearly all actives have a fitted effect of over 60% in size
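AlphaScreen luminescence quantifies BAZ2B engagement of H3K14Ac peptide; the protein and biotinylated peptide are both at 50 nM final, buffer PBS pH 7.4 with 0.01% Tween-20, all steps at room temperature.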
* hit, by the source's call; ? = inconclusive; · = not tested or not shown; [ ] = remark or other dose. Unless noted, calls come from the whole dose curve; as a rule, active = well fitted inhibition curve with a large enough effect; inconclusive = small, poorly fitted or top-dose-only effect; inactive = no such curve, though single readings can be large or run the other way.

SMILES	Six1-Eya2 inh	G9a block	HP1b chromo inh	CtBP-E1A blk	JMJD2A Tudor inh	BAZ2B block
COC(=O)CCC(=O)OC1(C)C(=O)C2=CN(Cc3ccc4c(c3)OCO4)C(c3ccc(OC)cc3)=CC2=C(Br)C1=O (centres undefined)	-17	·	-17%	?	?	·
Cc1cc2c(cc1NS(=O)(=O)c1cccc(C#N)c1)n(C)c(=O)c(=O)n2C	·	10µM*	62%	·	-8%	-16%
COc1ccccc1N(C(=O)c1snc(C(N)=O)c1N)C(C(=O)NC1CCCC1)c1ccco1 (centres undefined)	-1	-12%	26%	5	-29%	-5%
CS(=O)(=O)n1nc(-c2ccco2)nc1NCc1ccccc1Cl	·	-31%[59 µM]	22%	·	-13%	-9%
CCC1=NN(C(=O)CCc2ccccc2)C(O)(C(F)(F)F)C1 (centres undefined)	7	25%[0.501 µM]	38%	4	6%	1%
CCc1oc(C(=O)OC)cc1CSC(=N)N	-2	50µM*	12%	2	-15%	-6%
C/C(=N/Nc1ccc(C(=O)O)cc1)c1ccc(O)c(O)c1O	?	3.5µM*	7%	-21	10µM*	-33%
CCc1nc2nc(C)c(NS(=O)(=O)c3ccc(C)cc3)c(=O)n2[nH]1	·	-28%[59 µM]	29%	·	-3%	-10%
Cc1ccc(CNC(=O)CCCCn2c(=O)c3ccccc3n(Cc3ccc(Cl)cc3)c2=O)cc1	·	2%[59 µM]	4%	·	7%	1%
CCn1nc(-c2ccccc2C)nc2c(=O)n(C)c(=O)nc1-2	·	·	17%[57 µM]	·	-14%[57.1 µM]	·
O=C(NNc1ccccc1)C(=O)NNS(=O)(=O)c1ccc(CCCl)cc1	-1	45µM*	50%	1	-19%	?
COc1ccc(NC(=O)C2CC(=O)n3ncnc3N2)cc1 (centres undefined)	3	-8%[59 µM]	22%	7	-15%	1%
NC(=O)C1CCN(c2nc(-c3ccccc3C(F)(F)F)cs2)CC1	·	-10%[12.7 µM]	11%	·	79µM*	-37%
COCCn1c(C)cc(C(=O)COC(=O)c2cc3c(s2)CCC3)c1C	-23	45µM*	?	-16	35µM*	40µM*
COc1ccc(OCc2nc3c4c(-c5ccc(OC)cc5)c(-c5ccc(OC)cc5)oc4ncn3n2)cc1	·	-12%[59 µM]	5%	·	-1%	-9%
CC1=C(C(=O)Nc2cccc(Cl)c2)C2(CCCCCC2)OC1=O	·	-2%[59 µM]	19%	·	-34%	-17%
CCOc1ccc(/C=N/O)cc1	5	12%[12.7 µM]	24%	·	-19%	8%
O=C/C(=C\Nc1ccc(S(=O)(=O)CCO)cc1)c1nc2cc(Cl)ccc2o1	-6	50µM*	56%	-13	-17%	-29%
CC(C)=C1C(=O)NN(c2ccc(F)c(Cl)c2)C1=O	-4	·	1%	-14	-29%	?
CC1=C(C(=O)Nc2ccccc2)C(c2ccc(Br)cc2)n2nc(CCCO)nc2N1 (centres undefined)	·	-8%[59 µM]	31%	·	9%	4%
CCC1Sc2ccc(S(=O)(=O)N3CCN(c4ccccc4)CC3)cc2NC1=O (centres undefined)	-9	18µM*	-8%	-21	13µM*	-33%
O=C1CC(SCCc2nc3ccccc3[nH]2)C(=O)N1c1ccc(F)cc1 (centres undefined)	4	45µM*	18%	-5	-16%	-31%
Cc1ccsc1/C=N/Nc1ncc(Cl)cc1Cl	-10	35%[59 µM]	46%	0	-24%	-7%
